Consider 27 compounds from PubChem BioAssay (NCATS).

Experiment [1] deals with Calcium and integrin-binding protein 1 (Homo sapiens) (UniProt Q99828). Kind of experiment: Primary qHTS for Identification of Calcium Integrin Binding Protein 1 (CIB1) Competitor (AID 1508620).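 Further: GST tagged CIB1 binding a fluorescein labelled alphaIIb integrin peptide tracer; top concentration of the series differs between compounds; on the % scale 0 is the no-effect control and ±100 the full control effect.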 In a few lines: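 CIB1-GST (1 uM final) and compound incubated 15 min at room temperature before adding FITC-alphaIIb peptide tracer (100 nM final). Competition for binding read by fluorescence polarization (ex 480, em 540) after another 15 min at room temperature.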

The nature of experiment [2]: Primary qHTS for small molecule stabilizers of the endoplasmic reticulum resident proteome: Secreted ER Calcium Modulated Protein (SERCaMP) assay (AID 1508630). Further: on the % scale 0 is the no-effect control and ±100 the full control effect. Summed up: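 GLuc-SERCaMP-expressing SH-SY5Y cells, pretreated 16 h with compound, are challenged with thapsigargin to empty ER calcium stores; after 4 h, coelenterazine is added directly to the medium and luminescence is imaged.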

In experiment [3] the target is Cytochrome P450 2D6 (Homo sapiens) (UniProt P10635). In words: Cytochrome P450 family 2 subfamily D member 6 (CYP2D6) small molecule antagonists: luciferase biochemical (cell-free) qHTS assay (AID 1645840; active means well fitted curve in the direction sought with a large enough effect in the repeat runs; an effect the other way counts as inactive or inconclusive; further: nearly all actives have a fitted effect of over 55% in size; further: potency means the concentration at half of the fitted maximal effect). Summed up:
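P450-Glo luminescent screen: recombinant CYP2D6 enzyme–proluciferin substrate mix preincubated with compound 10 min at room temperature, then NADPH regeneration added for 1 h at room temperature. Detection reagent added for 20 min; luciferin light read as relative luminescence units.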

Experiment [4] addresses Cytochrome P450 2C9 (Homo sapiens) (UniProt P11712). In words: Cytochrome P450 family 2 subfamily C member 9 (CYP2C9) small molecule antagonists: luciferase biochemical (cell-free) qHTS assay (AID 1645842; active means well fitted curve in the direction sought with a large enough effect in the repeat runs; an effect the other way counts as inactive or inconclusive; further: nearly all actives have a fitted effect of over 55% in size; further: potency means the concentration at half of the fitted maximal effect). Summed up: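 Luminescence, after 20 min with luciferin detection reagent, reflected CYP2C9 turnover during a 1 h NADPH-driven reaction at 37C. Enzyme-substrate mix contained 0.4% bovine serum albumin and was preincubated with compound 10 min at room temperature.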

A short description of experiment [5]: A High-Content qHTS Against Drug Library for the Identification of Small Molecules that Inhibit DYT1 Early Onset Primary Dystonia-Associated Cell Pathology (AID 1645839; calls by dose curve; further: series mostly up to about 46 µM). Summed up: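 In this high-content image screen, delE TorsinA mislocalization in inducible Flp-In 293 cells is scored as %pathology, with cell count serving as the counterscreen. Compound exposure lasts 48 h under tetracycline induction in reduced-serum medium.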

The nature of experiment [6]: Counterscreen qHTS for small molecule stabilizers of the endoplasmic reticulum resident proteome: GLuc-NoTag assay (AID 1508627).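 Further: SH-SY5Y cells given compound then 100 nM thapsigargin to empty ER calcium; series mostly up to about 76 µM; 0% = thapsigargin alone and -100% = DMSO vehicle control.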 In a few lines:
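Luminescence of Gaussia luciferase secreted into the medium (coelenterazine, 0.07x final, unlysed cells) was the read-out. Human SH-SY5Y neuroblastoma cells constitutively secreting untagged GLuc received compound for 19 h, then 100 nM thapsigargin for 4 h.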

The nature of experiment [7]: Confirmatory qHTS for small molecule stabilizers of the endoplasmic reticulum resident proteome: Secreted ER Calcium Modulated Protein (SERCaMP) assay (AID 1508628). Further: series mostly up to about 76 µM; on the % scale 0 is the no-effect control and ±100 the full control effect; nearly all actives have a fitted effect of over 40% in size. Summed up:
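SH-SY5Y cells stably expressing GLuc-SERCaMP, treated 16 h with compound (primary 1.53, 7.67, 38.3 uM; confirmation 11 concentrations, up to 76.6 uM), then 100 nM thapsigargin for 4 h. Secreted Gaussia luciferase in medium read by coelenterazine luminescence.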

Experiment [8] in a line: Cell Viability qHTS for small molecule stabilizers of the endoplasmic reticulum resident proteome (AID 1508629).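 Further: human SH-SY5Y neuroblastoma cells carrying the GLuc-SERCaMP reporter; compound exposure about 46 h in total before the viability read; on the % scale 0 is the no-effect control and ±100 the full control effect.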 The settings on record: cell viability counter-screen, 100 nM thapsigargin for final 4 h.

Records with an inconclusive call do not appear. Values without a mark were called inactive. Activity calls are given as the source filed them. Unless noted, the call rests on the fitted dose curve; in most records, active means well fitted curve in the direction sought with a large enough effect; inconclusive means small, poorly fitted or top-dose-only effect, or another doubt; inactive means no such curve, though single readings can be large; an effect the other way counts as inactive or inconclusive.

Cytochrome P450 2C9 (Homo sapiens), sequence (P11712 whole entry, looked up): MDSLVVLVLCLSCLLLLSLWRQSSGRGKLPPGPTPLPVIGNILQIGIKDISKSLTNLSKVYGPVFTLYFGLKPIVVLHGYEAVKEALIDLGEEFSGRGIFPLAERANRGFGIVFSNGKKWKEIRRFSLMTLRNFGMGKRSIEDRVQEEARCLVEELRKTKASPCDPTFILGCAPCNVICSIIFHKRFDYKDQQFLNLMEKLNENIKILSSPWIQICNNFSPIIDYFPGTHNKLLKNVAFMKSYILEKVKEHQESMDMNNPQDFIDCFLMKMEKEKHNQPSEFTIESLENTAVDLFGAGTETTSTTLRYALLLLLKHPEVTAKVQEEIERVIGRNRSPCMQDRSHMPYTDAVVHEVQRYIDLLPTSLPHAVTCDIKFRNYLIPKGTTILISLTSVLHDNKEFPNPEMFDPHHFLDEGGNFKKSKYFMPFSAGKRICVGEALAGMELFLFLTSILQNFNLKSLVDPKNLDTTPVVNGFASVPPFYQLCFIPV
Calcium and integrin-binding protein 1 (Homo sapiens), sequence (Q99828 whole entry, looked up): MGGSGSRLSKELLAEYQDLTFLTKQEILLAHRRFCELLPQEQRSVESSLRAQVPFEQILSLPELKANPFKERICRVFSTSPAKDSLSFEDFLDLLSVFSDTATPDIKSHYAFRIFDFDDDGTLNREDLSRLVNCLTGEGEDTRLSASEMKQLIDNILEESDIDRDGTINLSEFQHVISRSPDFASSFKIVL
Cytochrome P450 2D6 (Homo sapiens), sequence (P10635 whole entry, looked up): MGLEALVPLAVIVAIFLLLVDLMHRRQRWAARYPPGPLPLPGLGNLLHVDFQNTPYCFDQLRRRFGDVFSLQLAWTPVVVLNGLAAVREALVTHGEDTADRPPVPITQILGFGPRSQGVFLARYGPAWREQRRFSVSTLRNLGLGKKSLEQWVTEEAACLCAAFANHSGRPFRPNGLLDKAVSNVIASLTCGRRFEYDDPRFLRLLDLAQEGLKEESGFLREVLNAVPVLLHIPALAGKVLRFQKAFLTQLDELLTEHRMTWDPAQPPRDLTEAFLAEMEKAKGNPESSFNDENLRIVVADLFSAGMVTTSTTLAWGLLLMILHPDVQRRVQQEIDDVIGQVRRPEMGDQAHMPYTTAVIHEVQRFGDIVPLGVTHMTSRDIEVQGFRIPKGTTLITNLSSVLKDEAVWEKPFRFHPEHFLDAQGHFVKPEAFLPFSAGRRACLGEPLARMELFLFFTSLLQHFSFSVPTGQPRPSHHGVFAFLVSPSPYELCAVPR

Take `CC1CCCCN1CCCOC(=O)c1ccc(OC2CCCCC2)cc1` (configuration not stated): the Potency result in experiment [1], in experiment [2] and in experiment [4] was “inactive” in each case. Moreover, the Potency in experiment [3] was 11 µM (active).
Consider `CCOC(=O)C1=C(C)NC(C)=C(C(=O)OCC)C1c1ccccc1/C=C/C(=O)OC(C)(C)C`, for which the Potency entry in experiment [1] and in experiment [2] was “inactive” each time. Besides, in experiment [4], the Potency is 0.49 µM (active).
For the compound `CCOC(=O)Cn1cccc1-c1nc(-c2ccc(OC)cc2)c(-c2ccc(OC)cc2)s1`, the Potency result in experiment [1], in experiment [2] and in experiment [3] was “inactive” each time.
As to `COc1ccc(-n2nc(CCC(=O)N(C)O)cc2-c2ccc(Cl)cc2)cc1`, the Potency result in experiment [1] and in experiment [2] was “inactive” throughout. The Potency in experiment [3] is 4.9 µM (active); in experiment [4], 2.75 µM (active).
Turning to `O=C(Nc1ccc(Cl)cc1)Nc1ccc(Cl)c(C(F)(F)F)c1`, the Potency entry in experiment [1] and in experiment [2] was “inactive” each time. Moreover, the Potency in experiment [3] is 13.8 µM (active); in experiment [4] it was 11 µM (active).
Turning to `COC(=O)C1=C(C)NC(COC(N)=O)=C(C(=O)OC(C)C)C1c1cccc(Cl)c1Cl` (configuration not stated), the Potency result in experiment [1] and in experiment [2] was “inactive” each time. The values for the Potency in experiment [3] and in experiment [4] were 19.5 µM (active) and 4.36 µM (active), respectively.
For `CCCCCOc1ccccc1/C(=C\SC)n1ccnc1`, the Potency entry in experiment [1] and in experiment [2] was “inactive” each time. Moreover, the Potency in experiment [3] was 0.977 µM (active); in experiment [4], 3.89 µM (active).
`O=C(CS(=O)Cc1ccco1)NC/C=C\COc1cc(CN2CCCCC2)ccn1` (configuration not stated): the Potency entry in experiment [1], in experiment [2] and in experiment [4] was “inactive” throughout.
For the compound `Cc1cc(=O)oc2cc(O[C@@H]3SC[C@@H](O)[C@H](O)[C@H]3O)ccc12`, the Potency entry in experiment [1], in experiment [2], in experiment [3] and in experiment [4] was “inactive” in each case.
Turning to `CC(C)=CCNc1ncnc2c1ncn2[C@@H]1O[C@H](CO)[C@@H](O)[C@H]1O`, the Potency entry in experiment [1], in experiment [2], in experiment [3] and in experiment [4] was “inactive” each time.
As for `Cc1nc(N)nc(N)c1-c1ccc(Cl)c(Cl)c1`, the Potency entry in experiment [1], in experiment [2] and in experiment [4] was “inactive” throughout. For the same compound, the Potency in experiment [3] was 0.871 µM (active).
On to `CCOC(=O)c1cc(=O)c2c(OCC(COc3cccc4oc(C(=O)OCC)cc(=O)c34)OC(=O)[C@@H](N)CCCCN)cccc2o1`, for which the Potency entry in experiment [1] and in experiment [5] was “inactive” each time.
With `Cc1ccc(O)cc1`, the Potency result in experiment [1] and in experiment [5] was “inactive” throughout.
For the compound `O=C(Nc1ccc(Cl)cc1)Nc1ccc(Cl)c(Cl)c1`, the Potency entry in experiment [1], in experiment [2] and in experiment [3] was “inactive” each time. Moreover, the Potency in experiment [4] is 4.36 µM (active).
Turning to `C[N+]1(C)CCC(OC(=O)C(O)(c2ccccc2)C2CCCC2)C1` (configuration not stated), the Potency entry in experiment [1] and in experiment [5] was “inactive” in each case.
Take `CC(NCCC(c1ccccc1)c1ccccc1)c1ccccc1` (configuration not stated): the Potency entry in experiment [1] and in experiment [2] was “inactive” each time. The Potency was 0.0871 µM (active) in experiment [3] and 13.8 µM (active) in experiment [4].
Regarding `CCCCOCCOC(=O)c1cccnc1`, the Potency result in experiment [1] and in experiment [5] was “inactive” throughout.
Consider `CCCCC(CC)COC(=O)c1ccccc1C(=O)O` (configuration not stated), for which the Potency result in experiment [1] and in experiment [2] was “inactive” each time. The Potency in experiment [4] is 6.26 µM (active).
Take `CC(C)=CCC/C(C)=C/CC/C(C)=C/C(=O)OCC(=O)[C@@]1(O)CC[C@H]2[C@@H]3CCC4=CC(=O)C=C[C@]4(C)[C@H]3[C@@H](O)C[C@@]21C`: the Potency result in experiment [1], in experiment [2] and in experiment [3] was “inactive” in each case. Further, the Potency in experiment [4] was 1.74 µM (active).
In the case of `COc1ccccc1OCC1CNC(=O)O1` (configuration not stated), the Potency result in experiment [1], in experiment [2], in experiment [3] and in experiment [4] was “inactive” throughout.
For the compound `O=C(c1ccccc1)c1ccccc1`, the Potency entry in experiment [1] and in experiment [5] was “inactive” each time.
With `Cc1cc(OCCOCC[N+](C)(C)Cc2ccccc2)ccc1C(C)(C)CC(C)(C)C`, the Potency result in experiment [1] and in experiment [2] was “inactive” in each case. Moreover, in experiment [3], the Potency is 7.76 µM (active).
`CC(=O)N(c1onc(C)c1C)S(=O)(=O)c1ccc(N)cc1`: the Potency result in experiment [5], in experiment [3] and in experiment [4] was “inactive” in each case.
Regarding `NS(=O)(=O)c1cc2c(cc1Cl)CN(C1CCCCC1)C2=O`, the Potency entry in experiment [2], in experiment [5], in experiment [3] and in experiment [4] was “inactive” throughout.
On to `OCc1c[nH]c2ccccc12`, for which, in experiment [1], the Potency result is “inactive”. For the same compound, the Potency is 25.2 µM (active) in experiment [3] and 7.31 µM (active) in experiment [4].
As for `N[C@@H](Cc1cc(I)c(O)c(I)c1)C(=O)O`, the Potency entry in experiment [6], in experiment [7], in experiment [2] and in experiment [5] was “inactive” throughout. For the same compound, the max response in experiment [8] was 10.7%. For the same compound, in experiment [4], the Potency is 15.5 µM (active).
With `CCCCC/C=C\C/C=C\CCCCCCCC(=O)NC(C)c1ccccc1` (configuration not stated), the Potency entry in experiment [1] was “inactive”. Further, the Potency in experiment [3] was 3.89 µM (active); in experiment [4], 1.55 µM (active).
